# Compounds without any hit were thinned out: in the full panel of roughly 83,000, 20% have a hit.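 Testing used 96-well plates and a 48-hour single-concentration exposure. Example: -40 means 40% of the starting cells died.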 Unmarked numbers belong to inactive results. Activity calls are given as the source filed them. The calls were made as follows: active = growth percent below 10; inactive = the rest.
# Key:
# Experiment in all cases: NCI-60 one-dose screen, 48 h (100 = growth as untreated, 0 = no growth, -100 = all killed)
# Conditions in all cases: 10 µM unless noted
# BT-549 breast = test system: BT-549 breast
# MDA-MB-435 melanoma = test system: MDA-MB-435 melanoma
# SW-620 colon = test system: SW-620 colon
# MCF7 breast = test system: MCF7 breast
# HCT-116 colon = test system: HCT-116 colon
# HCC-2998 colon = test system: HCC-2998 colon
# KM12 colon = test system: KM12 colon
SMILES,growth (BT-549 breast),growth (MDA-MB-435 melanoma),growth (SW-620 colon),growth (MCF7 breast),growth (HCT-116 colon),growth (HCC-2998 colon),growth (KM12 colon)
O=Cc1[nH]c(Sc2ccccc2)c2ccccc12,53.4%,81.7%,81.1%,72.2%,60.6%,109%,81.2%
O=c1[nH]nc(-c2ccc(Br)cc2)c2sc(NC(=S)Nc3ccc(Cl)cc3)nc12,92.6%,104%,96.7%,79.7%,96.8%,97.6%,99.3%
C=C(C)[C@@H]1CC[C@]2(C(=O)n3ccnc3)CC[C@]3(C)[C@H](CC[C@@H]4[C@@]5(C)CCCNC(C)(C)[C@@H]5CC[C@]43C)[C@@H]12,40.2%,-34.4% (active),-62.8% (active),-20.3% (active),-76.7% (active),6.43% (active),28.4%
COc1cc(/C=N/Nc2nc(-c3ccc(F)cc3)c(C#N)c(N3CCOCC3)n2)ccc1O,94.3%,97%,95%,93.2%,96.8%,117%,103%
CCn1cc(C(=O)O)c(=O)c2cc(F)c(N3CCN(CC(=O)Nc4ccc(/C(C)=N/OC)cc4)CC3)cc21,92.5%,102%,110%,93.8%,104%,101%,94.5%
N#Cc1c(-c2ccc(F)cc2)nc(N=Nc2c(O)[nH]c3ccc(Cl)cc23)nc1N1CCOCC1,71.4%,67%,68.9%,39.9%,21.4%,96.7%,48.5%
COC(=O)CCc1cc(O)c2c(c1)[C@@H](C(=O)OC)[C@H](c1ccc(O)c(O)c1)O2,51.7%,4.1% (active),63.8%,23.7%,59.5%,94.9%,55.8%
CC1=C/C(=N\N=C2/C=C(C)CC(C)(C)C2)CC(C)(C)C1,112%,108%,106%,102%,98.1%,94.5%,107%
COc1ccc(NC(=O)c2ccc(Nc3ncnc4[nH]c(C)c(C)c34)cc2)cc1,99.1%,108%,102%,100%,106%,104%,103%
Cc1nccc2c3ccc(OCc4cn(-c5ccc(Cl)cc5)nn4)cc3n(CC(C)C)c12,28.3%,30.6%,24.4%,13%,10.8%,31.2%,19.3%
COc1cc(-c2csc(NC(=O)Nc3ccc(C(F)(F)F)cc3)n2)cc(OC)c1OC,-8.1% (active),-26.9% (active),14.8%,0.456% (active),5.03% (active),19.3%,7.27% (active)
CC[C@]12C=CCN3CC[C@@]4(c5ccc(OC)cc5N(C)[C@H]4[C@@](O)(C(=O)OC)[C@@H]1OC(=O)CCC(=O)O[C@H]1CC[C@H]4[C@@H]5CC[C@H]6CC(=O)CC[C@]6(C)[C@H]5CC[C@]14C)[C@@H]32,11.6%,29.4%,21.3%,9.98% (active),9.84% (active),41.4%,22.4%
CCOC(=O)c1cnn(-c2nc(-c3ccc(F)cc3)c(C#N)c(N3CCOCC3)n2)c1N,95.6%,99.1%,104%,89.9%,99.5%,111%,105%
COc1cc(-c2nn(-c3ccc(Br)cc3)cc2CO)ccc1O,89.6%,108%,104%,92.1%,92.6%,104%,91.7%
COc1ccc(Cc2nc(C#N)c(N3CCN(c4ccc(F)cc4)CC3)o2)cc1,94.5%,84.6%,97.7%,79.7%,78.2%,93.8%,78.8%
O=CN1N=C(c2ccc(Cl)cc2)CC1c1cccc(Nc2ccnc3cc(C(F)(F)F)ccc23)c1 (configuration not stated),53.9%,54.3%,89.8%,38%,56.3%,76.7%,59.2%

# Source: PubChem BioAssay (NCI)
